# Screening data deposited in PubChem by The Scripps Research Institute Molecular Screening Center.
# hcDAF-12 act: H. contortus DAF-12 nuclear receptor activators, primary screen, cell-based, luminescence, HEK293, lit1-tk-luc reporter; HEK293 hcDAF-12 lit1-tk-luc reporter; 0% DMSO, 100% Δ7-dafachronic acid; AID 652067, 2013; activation, % at 6.8 µM; 1.4% of 370,000 active;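 active means activation above the mean of all tested compounds plus 3 SD, cut at about 5.5% in these data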;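 further: 100% = response to 3 µM Δ7-dafachronic acid high control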
# FXN GAA850 act: FXN promoter activators, primary screen, cell-based, luciferase luminescence, HEK293 lucGAA850 | 0.56% of 360,000 active | activation, % at 6 µM | HEK293 lucGAA850 FXN promoter luciferase reporter, 24 h; percent of 10 µM SAHA response;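 active means activation above the average of all compounds screened plus 3 SD, cutoff fixed separately per campaign, cut at about 7.5% in these data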;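 further: 0% = DMSO wells and 100% = 10 µM SAHA wells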
# DAX1 inh-1: DAX1 (NR0B1) inhibitors, primary screen, cell-based, HEK293, Gal4-DAX1, luciferase luminescence; 0.99% of 340,000 active; inhibition, % at 6.75 µM; HEK293 Gal4-DAX1 luciferase reporter; Nuclear receptor subfamily 0 group B member 1 (Homo sapiens), P51843;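 active means inhibition above the mean over all tested compounds plus 3 SD, cut at about 4.2% in these data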;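 further: 0% = DAX1-transfected cells with DMSO and 100% = empty-vector control cells with DMSO; inhibition shows as a rise in luminescence from relieved DAX1 repression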
# DAX1 inh-2: DAX1 (NR0B1) inhibitors on StAR promoter, primary screen, cell-based, luminescence, SF-1 (NR5A1), full-length DAX-1 | HEK293T StAR-luciferase reporter, SF-1/DAX-1 repression relief | inhibition, % at 6.8 µM | 1.1% of 370,000 active | AID 652010, 2013;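 active means inhibition above the mean over all tested compounds plus 3 SD, cut at about 3.6% in these data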;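 further: 0% = DAX-1 cells with DMSO and 100% = cells lacking DAX-1 with DMSO; higher inhibition means more luminescence from relief of DAX-1 repression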
# hgDAF-12 ag: H. glycines DAF-12 receptor agonists, primary screen, cell-based, luminescence, HEK293, GAL4 fusion, UAS-luciferase; Nuclear hormone receptor DAF-12 (Heterodera glycines), GAL4 fusion; HEK293 GAL4-hgDAF12 UAS-luciferase reporter, agonist luminescence; normalized to butyrate control; activation, % at 6.8 µM; 1.8% of 370,000 active; AID 687014, 2013;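 active means activation above a cutoff set at the mean of all screened compounds plus 3 SD, cut at about 10% in these data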;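 further: 0% = DMSO wells and 100% = sodium butyrate wells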
# ssDAF12 agonist: S. stercoralis DAF-12 nuclear receptor activators, primary screen, cell-based, luminescence, HEK293, GRIP1 co-expression, lit1-tk-luc; 1% of 370,000 active; HEK293 ssDAF-12/GRIP1 lit1-tk-luc reporter; % of 3 µM dafachronic acid response; activation, % at 6.8 µM; AID 652126, 2013; Nuclear hormone receptor DAF-12 (Strongyloides stercoralis);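 active means activation above the mean over all tested compounds plus 3 SD, cut at about 0.9% in these data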;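 further: 0% = DMSO-only wells and 100% = 3 µM delta7-dafachronic acid wells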
# DAX1 inh confirm: DAX1 (NR0B1) inhibitors relieving SF-1 repression, confirmation, cell-based, luminescence, HEK293T, full-length DAX-1, SF-1 activated StAR promoter | HEK293T StAR-promoter luciferase reporter, SF-1/DAX-1 repression | AID 652134, 2013 | 87% of 2,400 active | shares compounds with DAX1 inh-2 | inhibition, % at 6.8 µM;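 active means inhibition above the average of every tested compound plus 3 SD, cut at about 3.8% in these data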;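 further: 0% = DAX-1 cells with DMSO and 100% = no DAX-1 control cells with DMSO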
# Target sequence (P51843 whole entry, looked up): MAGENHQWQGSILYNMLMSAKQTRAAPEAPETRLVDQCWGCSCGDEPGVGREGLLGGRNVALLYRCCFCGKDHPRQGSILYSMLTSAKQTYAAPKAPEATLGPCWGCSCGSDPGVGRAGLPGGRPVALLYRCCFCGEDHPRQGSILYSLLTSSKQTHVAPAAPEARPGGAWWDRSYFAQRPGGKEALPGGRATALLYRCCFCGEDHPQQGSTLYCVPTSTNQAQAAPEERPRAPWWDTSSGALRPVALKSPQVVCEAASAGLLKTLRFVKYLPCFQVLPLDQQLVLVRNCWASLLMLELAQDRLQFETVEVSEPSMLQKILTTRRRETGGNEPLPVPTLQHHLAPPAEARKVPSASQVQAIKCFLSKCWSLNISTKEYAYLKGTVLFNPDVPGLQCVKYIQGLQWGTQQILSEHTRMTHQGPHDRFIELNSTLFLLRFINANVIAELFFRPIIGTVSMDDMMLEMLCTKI
# SF1 mutant ctr: StAR reporter signal changes without DAX1, counter-screen for DAX1 inhibitor project, cell-based, luminescence, AF-2 mutant SF-1, transactivation. shares compounds with DAX1 inh-2. HEK293 StAR-luciferase, SF-1 AF2 mutant. inhibition, % at 6.8 µM. 78% of 2,400 active. AID 652136, 2013;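 active means inhibition above the mean of all tested compounds plus 3 SD, cut at about 3% in these data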;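 further: 0% = DAX-1 transfected cells with DMSO and 100% = cells without DAX-1 with DMSO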
# Active calls of the source: *; / = no result given. Compounds with a hit are over-represented: about 4.5% of the library has one in this group of screens.
SMILES,hcDAF-12 act,FXN GAA850 act,DAX1 inh-1,DAX1 inh-2,hgDAF-12 ag,ssDAF12 agonist,DAX1 inh confirm,SF1 mutant ctr
Cc1ccc(CNC(=O)O[C@H]2CC[C@@]34CCCN3C(=O)CCC[C@H]4C2)o1,-1,/,/,/,-3,-2,/,/
O=C1NC[C@H](Cc2ccccc2)N(CC2CCN(CCCC3CCCC3)CC2)C1=O,-1,-1,0,5.5*,4,-1,1,1
Cc1ccc(-c2nc3ccc(Cl)cn3c2CC2CCCCC2)cc1,7.1*,/,/,4.8*,13*,0,8.5*,5.5*
Cc1nnc2c(NCC(C)c3ccccc3)nc3ccccc3n12 (stereo unspecified),-1,-1,-1,-1,1,0,/,/
Cc1ccc(N(C(=O)c2csnn2)C(C(=O)NC(C)(C)C)c2ccncc2)cc1 (stereo unspecified),3,-2,-1,1,0,-1,/,/
O=C(/C=C/c1ccc(Br)cc1)NC1CCCCCC1,1,5,3,0,5,-1,/,/
O=C(Nc1cccc(-c2ccc(N3CCOCC3)nn2)c1)c1ccccc1,2,4,-1,4.7*,6,-1,3,2
Clc1ccc([C@H]2OC[C@@]3(CNCCN4CCOCC4)CS[C@H](c4ccc(Cl)cc4)N23)cc1,0,/,/,0,0,-1,/,/
COC(=O)c1ccccc1NC(=O)N1CCc2ccc(NC(=O)c3ccccn3)cc2C1,1,3,1,5.1*,7,0,-4,-3
CCN=C1NC(CCc2ccccc2)C(C(=O)OC)=C(C)N1Cc1ccc(C(F)(F)F)cc1 (stereo unspecified),0,/,/,0,0,-1,/,/
O=C(Nc1cccc(C(F)(F)F)c1)OC1CCC12CCC(c1ccccc1)CC2 (stereo unspecified),4,/,/,-1,1,-1,/,/
CCn1c(COc2ccc(C)cc2)nnc1SCC(=O)Nc1ccc(Oc2ccccc2)cc1,-1,/,/,-1,-1,-1,/,/
Cc1ccc(-c2nc3ncccn3c2NC(=O)c2cccc(C)c2)cc1,-2,/,/,0,1,-1,/,/
O=C(c1ccccc1)C1CC=CCC1C(=O)c1ccccc1 (stereo unspecified),-2,0,0,-4,-2,-1,/,/
COC(=O)[C@@H]1[C@H](O[Si](C)(C)C(C)(C)C)[C@H]2O[C@H]2C[C@H]1S(=O)(=O)c1ccccc1,-1,/,/,/,-3,-2,/,/
O=C(Nc1ccc(Cl)cc1)N1CCC(c2ccccc2)C1 (stereo unspecified),3,3,6.8*,5.6*,12*,1,12*,6.6*
CC(C)(C)C1=CC(=Nc2ccccc2N)C=C(C(C)(C)C)C1=O,5,6,0,4.6*,13*,2.9*,-1,0
Cc1ccc(OCc2cc(C(=O)N(CCO)Cc3cccs3)no2)cc1C,5,4,3,5.1*,7,0,6.1*,3.7*
COc1ccc(CCn2c(C)cc(C(=O)COC(=O)c3cnccn3)c2C)cc1,1,-1,0,-1,-1,-1,/,/
Cc1ccc(S(=O)(=O)N(Cc2ccccc2F)C(=O)N2CCN(C)CC2)cc1,0,1,1,5.0*,1,-1,2,1
O=C1c2ccccc2C(=O)N1CCOc1ccccc1Cl,2,4,1,8.0*,10,0,3.8*,4.3*
Cc1ccc(Nc2nc(-c3sc(C)nc3C)cs2)cc1,3,-1,-2,-1,6,0,/,/
COc1ccc(C2=NN3C(C2)c2ccccc2OC3c2cccs2)cc1 (stereo unspecified),7.9*,5,2,4.5*,23*,0,12*,7.6*
Cc1ccc(OCc2cc(C(=O)N3CCN(c4ccccc4)CC3)no2)cc1C,4,5,4,5.8*,13*,0,11*,6.5*
Nc1c(N=O)c(=O)[nH]c(=O)n1-c1ccccc1,0,-2,0,0,1,-1,/,/
SMILES,hcDAF-12 act,FXN GAA850 act,DAX1 inh-1,DAX1 inh-2,hgDAF-12 ag,ssDAF12 agonist,DAX1 inh confirm,SF1 mutant ctr
Cc1noc(C)c1C(=O)Nc1nc2ccc(Cl)cc2s1,-1,5,1,5.5*,3,0,2,3
CCOc1ccc(OCCC(=O)OCC(=O)NC2CCCCC2)cc1,0,0,0,0,0,-1,/,/
COc1ccc2c(c1)N[C@@](CCNC=O)(c1[nH]c3ccccc3c1CCNC=O)C2=O,4,/,/,/,-2,-1,/,/
COc1ccc(-c2ccc(NC(=O)c3ccco3)cc2)nn1,3,-2,-4,9.0*,8,0,13*,1
O=C(c1ccncc1)N(c1ccc(N2CCOCC2)cc1)C(c1ccccc1)c1nc2ccccc2[nH]1 (stereo unspecified),6.2*,/,/,5.3*,13*,0,7.7*,4.9*
Cc1ccc(C(=O)N2c3ccccc3CC2C)o1 (stereo unspecified),3,4,1,5.4*,13*,0,7.5*,6.5*
c1ccc(CC2CCN(c3ncnc4sccc34)CC2)cc1,-4,-5,-3,-3,-8,-3,/,/
CCN(CC)C(=O)CC[C@H]1CC[C@]2(CCCN(C(=O)C3CCCC3)C2)O1,-1,/,/,0,5,-1,/,/
CCOC(=O)C(C)(C)CC#CCN(CC#Cc1ccccc1)S(=O)(=O)c1ccc(C)cc1,-1,/,/,-1,2,-1,/,/
COc1cc(CNc2ccc3[nH]c(=O)[nH]c3c2)ccc1OCc1ccccc1C,5,2,1,0,4,0,/,/
Cc1ccc2nc(-c3cccc(Br)c3)c(CC3CCCCC3)n2c1,5,/,/,6.4*,13*,0,5.1*,5.6*
